{"source": "the supplement of paper PMC6658780", "note": "Where a name gives a salt, the structure may show the parent alone. ± gives the standard deviation of the averaged measurements."}
{"test_system": "Klebsiella pneumoniae KPC-119", "test": "percent growth inhibition of drug alone vs DMSO control; higher = more growth inhibition", "conditions": "antibiotic (0.125x MIC): none (0.1% DMSO); 7 µM", "units": {"percent growth inhibition of drug alone": "%"}}
{"smiles": "NCC[C@H](O)C(=O)N[C@@H]1C[C@H](N)[C@@H](O[C@H]2O[C@H](CN)[C@@H](O)[C@H](O)[C@H]2O)[C@H](O)[C@H]1O[C@H]1O[C@H](CO)[C@@H](O)[C@H](N)[C@H]1O", "note": "[Amikacin hydrate]", "percent growth inhibition of drug alone": "3.37 ± 0.38"}
{"smiles": "COC(=O)N/N=C/c1c[n+]([O-])c2ccccc2[n+]1[O-]", "note": "[Carbadox]", "percent growth inhibition of drug alone": "1.29 ± 2"}
{"smiles": "CC1CCc2cc(F)cc3c(=O)c(C(=O)O)cn1c23", "note": "(stereo not given) [Flumequine]", "percent growth inhibition of drug alone": "15.15 ± 0.074"}
{"smiles": "CO[C@@H]1[C@@H](OC(N)=O)[C@@H](O)[C@H](Oc2ccc3c(O)c(NC(=O)c4ccc(O)c(CC=C(C)C)c4)c(=O)oc3c2C)OC1(C)C", "note": "[Novobiocin sodium salt]", "percent growth inhibition of drug alone": "0.874 ± 4.5"}
{"smiles": "C=CC1=C(C(=O)O)N2C(=O)[C@@H](NC(=O)/C(=N\\OCC(=O)O)c3csc(N)n3)[C@H]2SC1", "note": "[Cefixime]", "percent growth inhibition of drug alone": "9.48 ± 2.4"}
{"smiles": "O=C1NCN(c2ccccc2)C12CCN(CCCC(c1ccc(F)cc1)c1ccc(F)cc1)CC2", "note": "[Fluspirilen]", "percent growth inhibition of drug alone": "-0.668 ± 2.3"}
{"smiles": "CS(=O)(=O)c1ccc([C@@H](O)[C@@H](CF)NC(=O)C(Cl)Cl)cc1", "note": "[Florfenicol]", "percent growth inhibition of drug alone": "32.2 ± 2"}
{"smiles": "CC(=O)OCC(=O)[C@@]1(O)CC[C@H]2[C@@H]3CCC4=CC(=O)CC[C@]4(C)[C@@]3(F)[C@@H](O)C[C@@]21C", "note": "[Fludrocortisone acetate]", "percent growth inhibition of drug alone": "1.64 ± 0.4"}
{"smiles": "CC1COc2c(N3CCN(C)CC3)c(F)cc3c(=O)c(C(=O)O)cn1c23", "note": "(stereo not given) [Ofloxacin]", "percent growth inhibition of drug alone": "47.1 ± 5"}
{"smiles": "CO/N=C(\\C(=O)N[C@@H]1C(=O)N2C(C(=O)O)=C(C[N+]3(C)CCCC3)CS[C@H]12)c1csc(N)n1", "note": "[Cefepime hydrochloride]", "percent growth inhibition of drug alone": "3.95 ± 2.2"}
{"smiles": "CN(C)CCCN1c2ccccc2Sc2ccc(Cl)cc21", "note": "[Chlorpromazine hydrochloride]", "percent growth inhibition of drug alone": "-3.83 ± 2.6"}
{"smiles": "Nc1nc(/C(=C/CC(=O)O)C(=O)N[C@@H]2C(=O)N3C(C(=O)O)=CCS[C@H]23)cs1", "note": "[Ceftibuten]", "percent growth inhibition of drug alone": "38.6 ± 4.3"}
{"smiles": "CCn1cc(C(=O)O)c(=O)c2cc(F)c(N3CCNCC3)nc21", "note": "[Enoxacin]", "percent growth inhibition of drug alone": "1.76 ± 1.6"}
{"smiles": "CN(C(=O)CN(CCO)CC(=O)N(C)C(C)(C)Cc1ccccc1)C(C)(C)Cc1ccccc1", "note": "[Oxethazaine]", "percent growth inhibition of drug alone": "-4 ± 0.52"}
{"test_system": "Klebsiella pneumoniae KPC-119", "test": "percent growth inhibition of drug alone vs DMSO control; higher = more growth inhibition", "conditions": "antibiotic (0.125x MIC): none (0.1% DMSO); 20 µM", "units": {"percent growth inhibition of drug alone": "%"}}
{"smiles": "NCC[C@H](O)C(=O)N[C@@H]1C[C@H](N)[C@@H](O[C@H]2O[C@H](CN)[C@@H](O)[C@H](O)[C@H]2O)[C@H](O)[C@H]1O[C@H]1O[C@H](CO)[C@@H](O)[C@H](N)[C@H]1O", "note": "[Amikacin hydrate]", "percent growth inhibition of drug alone": "39.8 ± 0.7"}
{"smiles": "COC(=O)N/N=C/c1c[n+]([O-])c2ccccc2[n+]1[O-]", "note": "[Carbadox]", "percent growth inhibition of drug alone": "11 ± 1.9"}
{"smiles": "CC1CCc2cc(F)cc3c(=O)c(C(=O)O)cn1c23", "note": "(stereo not given) [Flumequine]", "percent growth inhibition of drug alone": "65.7 ± 2.7"}
{"smiles": "CO[C@@H]1[C@@H](OC(N)=O)[C@@H](O)[C@H](Oc2ccc3c(O)c(NC(=O)c4ccc(O)c(CC=C(C)C)c4)c(=O)oc3c2C)OC1(C)C", "note": "[Novobiocin sodium salt]", "percent growth inhibition of drug alone": "5.13 ± 1.4"}
{"smiles": "C=CC1=C(C(=O)O)N2C(=O)[C@@H](NC(=O)/C(=N\\OCC(=O)O)c3csc(N)n3)[C@H]2SC1", "note": "[Cefixime]", "percent growth inhibition of drug alone": "44.3 ± 4.2"}
{"smiles": "O=C1NCN(c2ccccc2)C12CCN(CCCC(c1ccc(F)cc1)c1ccc(F)cc1)CC2", "note": "[Fluspirilen]", "percent growth inhibition of drug alone": "-1.04 ± 3.2"}
{"smiles": "CS(=O)(=O)c1ccc([C@@H](O)[C@@H](CF)NC(=O)C(Cl)Cl)cc1", "note": "[Florfenicol]", "percent growth inhibition of drug alone": "96.46 ± 0.59"}
{"smiles": "CC(=O)OCC(=O)[C@@]1(O)CC[C@H]2[C@@H]3CCC4=CC(=O)CC[C@]4(C)[C@@]3(F)[C@@H](O)C[C@@]21C", "note": "[Fludrocortisone acetate]", "percent growth inhibition of drug alone": "3.28 ± 1.7"}
{"smiles": "CC1COc2c(N3CCN(C)CC3)c(F)cc3c(=O)c(C(=O)O)cn1c23", "note": "(stereo not given) [Ofloxacin]", "percent growth inhibition of drug alone": "97.47 ± 0.25"}
{"smiles": "CN(C)CCCN1c2ccccc2Sc2ccc(Cl)cc21", "note": "[Chlorpromazine hydrochloride]", "percent growth inhibition of drug alone": "-3.58 ± 1.3"}
{"smiles": "CCCCC(CC)CNC(=N)NC(=N)NCCCCCCNC(=N)NC(=N)NCC(CC)CCCC", "note": "(stereo not given) [Alexidine dihydrochloride]", "percent growth inhibition of drug alone": "99.76 ± 0.25"}
{"smiles": "CCn1cc(C(=O)O)c(=O)c2cc(F)c(N3CCNCC3)nc21", "note": "[Enoxacin]", "percent growth inhibition of drug alone": "25.2 ± 4"}
{"smiles": "CN(C(=O)CN(CCO)CC(=O)N(C)C(C)(C)Cc1ccccc1)C(C)(C)Cc1ccccc1", "note": "[Oxethazaine]", "percent growth inhibition of drug alone": "-5.74 ± 4.4"}
{"test_system": "Klebsiella pneumoniae NCTC-13439", "test": "percent growth inhibition of drug alone vs DMSO control; higher = more growth inhibition", "conditions": "antibiotic (0.125x MIC): none (0.1% DMSO); 7 µM", "units": {"percent growth inhibition of drug alone": "%"}}
{"smiles": "Cc1c(F)c(N2CCNC(C)C2)cc2c1c(=O)c(C(=O)O)cn2C1CC1", "note": "(stereo not given) [Grepafloxacin]", "percent growth inhibition of drug alone": "13 ± 6.5"}
{"smiles": "N=C(NCCCCCCNC(=N)NC(=N)Nc1ccc(Cl)cc1)NC(=N)Nc1ccc(Cl)cc1", "note": "[Chlorhexidine]", "percent growth inhibition of drug alone": "2.54 ± 9.5"}
{"smiles": "NC1CCN(c2nc3c(cc2F)c(=O)c(C(=O)O)cn3-c2ccc(F)cc2F)C1", "note": "(stereo not given) [Tosufloxacin hydrochloride]", "percent growth inhibition of drug alone": "56.5 ± 19"}
{"smiles": "Cc1nc2n(c(=O)c1CCN1CCC(c3noc4cc(F)ccc34)CC1)CCCC2", "note": "[Risperidone]", "percent growth inhibition of drug alone": "-5.2 ± 14"}
{"smiles": "NC1CCN(c2c(F)cc3c(=O)c(C(=O)O)cn(C4CC4)c3c2Cl)C1", "note": "(stereo not given) [Clinafloxacin]", "percent growth inhibition of drug alone": "13.5 ± 8.8"}
{"smiles": "CCN1CCN(c2cc3c(cc2F)c(=O)c(C(=O)O)cn3C2CC2)CC1", "note": "[Enrofloxacin]", "percent growth inhibition of drug alone": "3.46 ± 4.9"}
{"smiles": "NC(=O)N/N=C/c1ccc([N+](=O)[O-])o1", "note": "[Nitrofural]", "percent growth inhibition of drug alone": "-7.28 ± 2"}
{"smiles": "O=C(OCC(O)CO)c1ccccc1Nc1ccnc2cc(Cl)ccc12", "note": "(stereo not given) [Glafenine hydrochloride]", "percent growth inhibition of drug alone": "-9.8 ± 14"}
{"smiles": "C#C[C@]1(OC(C)=O)CC[C@H]2[C@@H]3CCC4=CC(=NO)CC[C@@H]4[C@H]3CC[C@@]21CC", "note": "(mixture of isomers) [Norgestimate]", "percent growth inhibition of drug alone": "-4.1 ± 1.3"}
{"smiles": "COc1ccc(OC)c(C(O)CNC(=O)CN)c1", "note": "(stereo not given) [Midodrine hydrochloride]", "percent growth inhibition of drug alone": "-12.1 ± 4.3"}
{"smiles": "C[C@H](N)[C@H](O)c1cccc(O)c1", "note": "[Metaraminol bitartrate]", "percent growth inhibition of drug alone": "-7.73 ± 11"}
{"smiles": "COc1c(N2C[C@@H]3CCCN[C@@H]3C2)c(F)cc2c(=O)c(C(=O)O)cn(C3CC3)c12", "note": "[Moxifloxacin]", "percent growth inhibition of drug alone": "12.5 ± 0.24"}
{"smiles": "COc1c(N2CCNC(C)C2)c(F)cc2c(=O)c(C(=O)O)cn(C3CC3)c12", "note": "(stereo not given) [Gatifloxacin]", "percent growth inhibition of drug alone": "12.5 ± 5.8"}
